Experimental data taken from article doi:10.1101/2024.03.05.583629.

Molecular target: pT7_6His-AlfaTag-HOXD13 (human, UniProt P35453 263-343)
Test: PADIT-seq
Settings: dsDNA, one strand shown

Chain of pT7_6His-AlfaTag-HOXD13 (P35453 263-343): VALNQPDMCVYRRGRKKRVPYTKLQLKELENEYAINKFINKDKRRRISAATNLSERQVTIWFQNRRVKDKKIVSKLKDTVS

Row | Sequence | binding signal [log2FC]
1 | CTCGAGGATATCAAGATCTGGCCTCGGCTTTTTATAAGGAACCTCTAGCTAGCCGACTCACTATAGGGATAATCGCCCTGAGCAAAGACC | 3.23 ± 0.0851
2 | CTCGAGGATATCAAGATCTGGCCTCGGCTATCTAAAAGGAACCTCTAGCTAGCCGACTCACTATAGGGATAATCGCCCTGAGCAAAGACC | -0.377 ± 0.118
3 | CTCGAGGATATCAAGATCTGGCCTCGGCACTTGGGCGGGAACCTCTAGCTAGCCGACTCACTATAGGGATAATCGCCCTGAGCAAAGACC | -1.04 ± 0.114
4 | CTCGAGGATATCAAGATCTGGCCTCGGCCGCCCATAGGGAACCTCTAGCTAGCCGACTCACTATAGGGATAATCGCCCTGAGCAAAGACC | -0.685 ± 0.116
5 | CTCGAGGATATCAAGATCTGGCCTCGGCCTTTTAGATGGAACCTCTAGCTAGCCGACTCACTATAGGGATAATCGCCCTGAGCAAAGACC | 0.264 ± 0.0998
6 | CTCGAGGATATCAAGATCTGGCCTCGGCAGCTTAAAAGGAACCTCTAGCTAGCCGACTCACTATAGGGATAATCGCCCTGAGCAAAGACC | 0.129 ± 0.0835
7 | CTCGAGGATATCAAGATCTGGCCTCGGCTGACCACGCGGAACCTCTAGCTAGCCGACTCACTATAGGGATAATCGCCCTGAGCAAAGACC | -1.02 ± 0.112
8 | CTCGAGGATATCAAGATCTGGCCTCGGCGCGTGGAGCGGAACCTCTAGCTAGCCGACTCACTATAGGGATAATCGCCCTGAGCAAAGACC | -0.893 ± 0.118
9 | CTCGAGGATATCAAGATCTGGCCTCGGCCGCCCATTAGGAACCTCTAGCTAGCCGACTCACTATAGGGATAATCGCCCTGAGCAAAGACC | -0.218 ± 0.102
10 | CTCGAGGATATCAAGATCTGGCCTCGGCTAGGTAAAAGGAACCTCTAGCTAGCCGACTCACTATAGGGATAATCGCCCTGAGCAAAGACC | -0.394 ± 0.106
11 | CTCGAGGATATCAAGATCTGGCCTCGGCTTTTTATCTGGAACCTCTAGCTAGCCGACTCACTATAGGGATAATCGCCCTGAGCAAAGACC | 0.754 ± 0.104
12 | CTCGAGGATATCAAGATCTGGCCTCGGCCCGTTAAAAGGAACCTCTAGCTAGCCGACTCACTATAGGGATAATCGCCCTGAGCAAAGACC | 2.37 ± 0.0792
13 | CTCGAGGATATCAAGATCTGGCCTCGGCGTTTTAATTGGAACCTCTAGCTAGCCGACTCACTATAGGGATAATCGCCCTGAGCAAAGACC | 2.42 ± 0.0771
14 | CTCGAGGATATCAAGATCTGGCCTCGGCCCCTTAAAAGGAACCTCTAGCTAGCCGACTCACTATAGGGATAATCGCCCTGAGCAAAGACC | 2.7 ± 0.0989
15 | CTCGAGGATATCAAGATCTGGCCTCGGCGTTTTACCGGGAACCTCTAGCTAGCCGACTCACTATAGGGATAATCGCCCTGAGCAAAGACC | 1.01 ± 0.0969
16 | CTCGAGGATATCAAGATCTGGCCTCGGCCTTCCACGCGGAACCTCTAGCTAGCCGACTCACTATAGGGATAATCGCCCTGAGCAAAGACC | -1.1 ± 0.121
17 | CTCGAGGATATCAAGATCTGGCCTCGGCGGTATAAAAGGAACCTCTAGCTAGCCGACTCACTATAGGGATAATCGCCCTGAGCAAAGACC | 1.44 ± 0.072
18 | CTCGAGGATATCAAGATCTGGCCTCGGCACGATAAAAGGAACCTCTAGCTAGCCGACTCACTATAGGGATAATCGCCCTGAGCAAAGACC | 1.32 ± 0.0937
19 | CTCGAGGATATCAAGATCTGGCCTCGGCATACTAAAAGGAACCTCTAGCTAGCCGACTCACTATAGGGATAATCGCCCTGAGCAAAGACC | 0.619 ± 0.0967

Row | Sequence | binding signal [log2FC]
20 | CTCGAGGATATCAAGATCTGGCCTCGGCGTTTTACGCGGAACCTCTAGCTAGCCGACTCACTATAGGGATAATCGCCCTGAGCAAAGACC | 2.22 ± 0.0821
21 | CTCGAGGATATCAAGATCTGGCCTCGGCACGTTAAAAGGAACCTCTAGCTAGCCGACTCACTATAGGGATAATCGCCCTGAGCAAAGACC | 1.42 ± 0.0726
22 | CTCGAGGATATCAAGATCTGGCCTCGGCCTTTTAAATGGAACCTCTAGCTAGCCGACTCACTATAGGGATAATCGCCCTGAGCAAAGACC | 2.36 ± 0.0747
23 | CTCGAGGATATCAAGATCTGGCCTCGGCTAAATAAAAGGAACCTCTAGCTAGCCGACTCACTATAGGGATAATCGCCCTGAGCAAAGACC | 1.68 ± 0.0988
24 | CTCGAGGATATCAAGATCTGGCCTCGGCCTTTTAATGGGAACCTCTAGCTAGCCGACTCACTATAGGGATAATCGCCCTGAGCAAAGACC | 2.57 ± 0.0798
25 | CTCGAGGATATCAAGATCTGGCCTCGGCCGCCCAGCGGGAACCTCTAGCTAGCCGACTCACTATAGGGATAATCGCCCTGAGCAAAGACC | -0.602 ± 0.194
26 | CTCGAGGATATCAAGATCTGGCCTCGGCTTTTTACCGGGAACCTCTAGCTAGCCGACTCACTATAGGGATAATCGCCCTGAGCAAAGACC | 0.978 ± 0.0873
27 | CTCGAGGATATCAAGATCTGGCCTCGGCCTTATAAAAGGAACCTCTAGCTAGCCGACTCACTATAGGGATAATCGCCCTGAGCAAAGACC | 2.88 ± 0.0949
28 | CTCGAGGATATCAAGATCTGGCCTCGGCTCAGTAAAAGGAACCTCTAGCTAGCCGACTCACTATAGGGATAATCGCCCTGAGCAAAGACC | 1.56 ± 0.0915
29 | CTCGAGGATATCAAGATCTGGCCTCGGCATGATAAAAGGAACCTCTAGCTAGCCGACTCACTATAGGGATAATCGCCCTGAGCAAAGACC | 1.61 ± 0.0749
30 | CTCGAGGATATCAAGATCTGGCCTCGGCGTTTTACGAGGAACCTCTAGCTAGCCGACTCACTATAGGGATAATCGCCCTGAGCAAAGACC | 3.47 ± 0.133
31 | CTCGAGGATATCAAGATCTGGCCTCGGCGGCCTAAAAGGAACCTCTAGCTAGCCGACTCACTATAGGGATAATCGCCCTGAGCAAAGACC | -0.691 ± 0.105
32 | CTCGAGGATATCAAGATCTGGCCTCGGCTTTTTATGAGGAACCTCTAGCTAGCCGACTCACTATAGGGATAATCGCCCTGAGCAAAGACC | 3.46 ± 0.0792
33 | CTCGAGGATATCAAGATCTGGCCTCGGCTTCTTAAAAGGAACCTCTAGCTAGCCGACTCACTATAGGGATAATCGCCCTGAGCAAAGACC | 0.549 ± 0.0953
34 | CTCGAGGATATCAAGATCTGGCCTCGGCCGCCCAGAGGGAACCTCTAGCTAGCCGACTCACTATAGGGATAATCGCCCTGAGCAAAGACC | -1.03 ± 0.139
35 | CTCGAGGATATCAAGATCTGGCCTCGGCATTTTATTTGGAACCTCTAGCTAGCCGACTCACTATAGGGATAATCGCCCTGAGCAAAGACC | 2.85 ± 0.07
36 | CTCGAGGATATCAAGATCTGGCCTCGGCCGTCTAAAAGGAACCTCTAGCTAGCCGACTCACTATAGGGATAATCGCCCTGAGCAAAGACC | -0.577 ± 0.117
37 | CTCGAGGATATCAAGATCTGGCCTCGGCTTTTTACTCGGAACCTCTAGCTAGCCGACTCACTATAGGGATAATCGCCCTGAGCAAAGACC | 0.725 ± 0.0977
38 | CTCGAGGATATCAAGATCTGGCCTCGGCGCGTTAAAAGGAACCTCTAGCTAGCCGACTCACTATAGGGATAATCGCCCTGAGCAAAGACC | 1.22 ± 0.079

Row | Sequence | binding signal [log2FC]
39 | CTCGAGGATATCAAGATCTGGCCTCGGCTCCGTAAAAGGAACCTCTAGCTAGCCGACTCACTATAGGGATAATCGCCCTGAGCAAAGACC | 1.22 ± 0.0847
40 | CTCGAGGATATCAAGATCTGGCCTCGGCTGACTAAAAGGAACCTCTAGCTAGCCGACTCACTATAGGGATAATCGCCCTGAGCAAAGACC | -0.535 ± 0.11
41 | CTCGAGGATATCAAGATCTGGCCTCGGCCTTTTAGTTGGAACCTCTAGCTAGCCGACTCACTATAGGGATAATCGCCCTGAGCAAAGACC | 0.113 ± 0.0927
42 | CTCGAGGATATCAAGATCTGGCCTCGGCATTTTAAGCGGAACCTCTAGCTAGCCGACTCACTATAGGGATAATCGCCCTGAGCAAAGACC | 0.548 ± 0.1
43 | CTCGAGGATATCAAGATCTGGCCTCGGCCGGCTAAAAGGAACCTCTAGCTAGCCGACTCACTATAGGGATAATCGCCCTGAGCAAAGACC | -0.621 ± 0.107
44 | CTCGAGGATATCAAGATCTGGCCTCGGCACGGTAAAAGGAACCTCTAGCTAGCCGACTCACTATAGGGATAATCGCCCTGAGCAAAGACC | 0.528 ± 0.077
45 | CTCGAGGATATCAAGATCTGGCCTCGGCGTCTTAAAAGGAACCTCTAGCTAGCCGACTCACTATAGGGATAATCGCCCTGAGCAAAGACC | 1.44 ± 0.067
46 | CTCGAGGATATCAAGATCTGGCCTCGGCTAGTTAAAAGGAACCTCTAGCTAGCCGACTCACTATAGGGATAATCGCCCTGAGCAAAGACC | 2.53 ± 0.0756
47 | CTCGAGGATATCAAGATCTGGCCTCGGCACAATAAAAGGAACCTCTAGCTAGCCGACTCACTATAGGGATAATCGCCCTGAGCAAAGACC | 2.72 ± 0.0742
48 | CTCGAGGATATCAAGATCTGGCCTCGGCGATATAAAAGGAACCTCTAGCTAGCCGACTCACTATAGGGATAATCGCCCTGAGCAAAGACC | 1.99 ± 0.0693
49 | CTCGAGGATATCAAGATCTGGCCTCGGCGCTGTAAAAGGAACCTCTAGCTAGCCGACTCACTATAGGGATAATCGCCCTGAGCAAAGACC | 2.11 ± 0.0786
50 | CTCGAGGATATCAAGATCTGGCCTCGGCCTGCTAAAAGGAACCTCTAGCTAGCCGACTCACTATAGGGATAATCGCCCTGAGCAAAGACC | 0.179 ± 0.113
51 | CTCGAGGATATCAAGATCTGGCCTCGGCGGACCACGCGGAACCTCTAGCTAGCCGACTCACTATAGGGATAATCGCCCTGAGCAAAGACC | -0.846 ± 0.11
52 | CTCGAGGATATCAAGATCTGGCCTCGGCGAAATAAAAGGAACCTCTAGCTAGCCGACTCACTATAGGGATAATCGCCCTGAGCAAAGACC | 1.47 ± 0.0776
53 | CTCGAGGATATCAAGATCTGGCCTCGGCGATTTAAAAGGAACCTCTAGCTAGCCGACTCACTATAGGGATAATCGCCCTGAGCAAAGACC | 2.1 ± 0.071
54 | CTCGAGGATATCAAGATCTGGCCTCGGCCTTTTATATGGAACCTCTAGCTAGCCGACTCACTATAGGGATAATCGCCCTGAGCAAAGACC | 2.91 ± 0.0779
55 | CTCGAGGATATCAAGATCTGGCCTCGGCCGCCCAGAAGGAACCTCTAGCTAGCCGACTCACTATAGGGATAATCGCCCTGAGCAAAGACC | -1.09 ± 0.133
56 | CTCGAGGATATCAAGATCTGGCCTCGGCTATCCACGCGGAACCTCTAGCTAGCCGACTCACTATAGGGATAATCGCCCTGAGCAAAGACC | -1.03 ± 0.113
57 | CTCGAGGATATCAAGATCTGGCCTCGGCTTTGTAAAAGGAACCTCTAGCTAGCCGACTCACTATAGGGATAATCGCCCTGAGCAAAGACC | 1.2 ± 0.0832
